Here are results for six molecules from PubChem BioAssay (NCI).

This is part of a sample that, as a whole, favours compounds with a hit. Of some 83,000 tested, about 20% had one in any assay.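 Compound tested at a single concentration for 48 hours in 96-well plates; a percent growth value below 10 was scored as active.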 Values without a mark were called inactive. Active and inactive are the calls of the source.

Among the test systems are DU-145 prostate; K-562 leukemia; MALME-3M melanoma; MDA-MB-231 breast; RXF 393 renal; SF-268 CNS; SF-539 CNS; UACC-257 melanoma; M14 melanoma; HCT-15 colon; HT29 colon; SNB-75 CNS; U251 CNS; PC-3 prostate; SK-MEL-5 melanoma; UACC-62 melanoma; LOX IMVI melanoma; SK-MEL-28 melanoma; SNB-19 CNS.
Holding throughout (assay): NCI-60 one-dose screen, 48 h (100 = growth as untreated, 0 = no growth, -100 = all killed)
Holding throughout (conditions): 10 µM unless noted

Regarding `C#CC[C@@H]1C[C@]2(C)[C@H]3CC=C4[C@H]5[C@@H](C)[C@H](C)CC[C@]5(C(=O)NCCCCN)CC[C@@]4(C)[C@]3(C)CC[C@H]2C(C)(C)[C@H]1OC(C)=O`, the growth is 58.6% in the test with DU-145 prostate; -26.6% (active) with K-562 leukemia; 98.9% in the test with MALME-3M melanoma; 39.5% in the test with MDA-MB-231 breast; 56.4% in the test with RXF 393 renal; 69.8% in the test with SF-268 CNS. For the same molecule, the growth is 84.7% in the test with SF-539 CNS; 115% with UACC-257 melanoma; 66.6% with M14 melanoma; 31.9% with HCT-15 colon; 10.5% in the test on HT29 colon; 81.1% with SNB-75 CNS. Also, the growth in the test with U251 CNS is 40.7%; in the test with PC-3 prostate it was 47.5%; in the test on SK-MEL-5 melanoma, 94.9%; in the test on UACC-62 melanoma, 106%; in the test on LOX IMVI melanoma it was 18.6%; with SK-MEL-28 melanoma, 100%.

As for `CCCCCCCCCCCCCC(=S)NCCCC[C@H](NC(=O)OCc1ccccc1)C(=O)Nc1ccccc1`, the growth in the test on DU-145 prostate is 52.4%; with K-562 leukemia, 17.1%; in the test on MALME-3M melanoma it was 83.6%; in the test on MDA-MB-231 breast, 17.5%; in the test with RXF 393 renal, 69.1%; with SF-268 CNS it was 43.3%. Further, the growth in the test with SF-539 CNS is 75.3%; in the test with UACC-257 melanoma, 69.1%; in the test with HCT-15 colon, 32.6%; in the test on HT29 colon, 45.1%; with SNB-19 CNS it was 45.8%; in the test with U251 CNS, 28.7%. For the same molecule, the growth in the test on PC-3 prostate was 25.7%; in the test on SK-MEL-5 melanoma, 68.6%; in the test with UACC-62 melanoma, 43.1%; in the test on LOX IMVI melanoma, 42.2%; with SK-MEL-28 melanoma, 72.2%.

Take `CC(C)N1CCN(c2ccncc2S(=O)(=O)N2CCN(C)CC2)CC1`: the growth in the test with DU-145 prostate is 110%; in the test with K-562 leukemia, 98%; in the test with MALME-3M melanoma, 113%; in the test on MDA-MB-231 breast, 101%; in the test on RXF 393 renal, 107%; with SF-268 CNS, 107%. Besides, the growth in the test on SF-539 CNS was 99.8%; with UACC-257 melanoma it was 102%; in the test on M14 melanoma, 99.5%; in the test with HCT-15 colon, 97.6%; in the test with HT29 colon it was 102%; in the test on SNB-75 CNS, 80.6%. Also, the growth was 98.8% in the test on U251 CNS; 114% in the test on PC-3 prostate; 100% in the test on SK-MEL-5 melanoma; 108% with UACC-62 melanoma; 97.4% in the test with LOX IMVI melanoma; 114% with SK-MEL-28 melanoma.

For the molecule `COc1cc(NC(C)CCCN)c2ncccc2c1Oc1ccc(Cl)cc1` (configuration not stated), the growth is 74.8% in the test with DU-145 prostate; 52.2% with K-562 leukemia; 88.1% with MALME-3M melanoma; 42.4% in the test on MDA-MB-231 breast; 79.5% in the test with RXF 393 renal; 77.5% with SF-268 CNS. Besides, the growth in the test on SF-539 CNS was 81.2%; with UACC-257 melanoma, 88.5%; in the test with M14 melanoma, 74.4%; in the test on HCT-15 colon, 84.5%; with HT29 colon it was 34.5%; in the test on SNB-75 CNS, 78.7%. Also, the growth in the test with U251 CNS is 72.7%; with PC-3 prostate, 63.9%; in the test on SK-MEL-5 melanoma, 81%; with UACC-62 melanoma, 91.1%; in the test on LOX IMVI melanoma, 39.9%; in the test on SK-MEL-28 melanoma, 109%.

Turning to `Cn1c(=O)c2c3c(oc2c2ccccc21)C(=O)c1ccccc1C3=O`, the growth in the test on DU-145 prostate was 91%; in the test with K-562 leukemia, 68.8%; with MALME-3M melanoma it was 113%; in the test with MDA-MB-231 breast, 11.5%; with RXF 393 renal it was 101%; in the test with SF-268 CNS it was 95.3%. Besides, the growth in the test with SF-539 CNS is 97.2%; in the test on UACC-257 melanoma, 106%; with M14 melanoma it was 85.6%; in the test on HCT-15 colon it was 85%; with HT29 colon, 73.7%; with SNB-19 CNS, 93.3%. Also, the growth is 90.2% in the test on U251 CNS; 64.4% with PC-3 prostate; 76.9% in the test with SK-MEL-5 melanoma; 77% in the test on UACC-62 melanoma; 76.6% in the test on LOX IMVI melanoma; 112% in the test on SK-MEL-28 melanoma.

As to `CCC1CCc2nc3sc(C(=O)Nc4cccc(F)c4)c(N)c3cc2C1` (configuration not stated), the growth in the test with DU-145 prostate was 60%; with K-562 leukemia, 28.6%; with MALME-3M melanoma, 34.8%; in the test on MDA-MB-231 breast, 78.3%; in the test on RXF 393 renal, 65.8%; in the test with SF-268 CNS it was 68.2%. Further, the growth is 58.8% in the test on SF-539 CNS; 49.5% in the test with UACC-257 melanoma; 47.5% in the test with M14 melanoma; 31.7% in the test with HCT-15 colon; 33.5% in the test on HT29 colon; 51.7% with SNB-75 CNS. In addition, the growth was 56.3% in the test with U251 CNS; 63.6% in the test on PC-3 prostate; 41.9% in the test with SK-MEL-5 melanoma; 39.5% in the test with UACC-62 melanoma; 61.3% in the test on LOX IMVI melanoma; 59.7% with SK-MEL-28 melanoma.
